From PubChem BioAssay (Tox21)
Where “and” joins values, the source holds several entries; their conditions need not be identical. Equal entries are not always repeated. Inconclusive results are not listed. Where a call stands in place of a potency, no number is given. Where a structure was tested more than once in an assay, its records may differ in their call. Calls of active or inactive are those of the source. Unless noted, calls follow the shape of the dose curve; as a rule, active = well fitted curve in the direction sought with a large enough effect in the repeat runs; inconclusive = weak or mixed curves; inactive = no such curve, though single readings can be large; an effect the other way counts as inactive or inconclusive.

Legend:
[1] = qHTS assay for small molecule agonists of the p53 signaling pathway (AID 651631; calls by dose curve; also: nearly all actives have a fitted effect of over 15% in size; also: potency is read from the fitted curve at half-maximal effect)
Method in brief: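 We treat p53RE-bla HCT-116 cells with compounds for 16 h at 37 °C, add LiveBLAzer B/G FRET substrate for 2 h at room temperature, and measure fluorescence intensity.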

[2] = qHTS assay for small molecules that induce genotoxicity in human embryonic kidney cells expressing luciferase-tagged ATAD5 (AID 651632); also: nearly all actives have a fitted effect of over 15% in size
Method in brief: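 A rise in luciferase signal from ATAD5-tagged HEK293T cells marks genetic stress. Cells were exposed to compounds for 16 hr at 37C, 5% CO2, then luciferase was quantified after a 30 min room-temperature incubation with Amplite.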

[3] = qHTS assay for small molecule agonists of the p53 signaling pathway - cell viability (AID 651633; calls by dose curve;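 also: p53RE-bla HCT reporter cells with a stable beta-lactamase p53 reporter; series mostly up to about 83 µM; nearly all actives have a fitted effect of over 30% in size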)
Method in brief: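 Viability counter-read: CellTiter-Glo luminescence (30 min, room temperature) in the same p53RE-bla plates. These plates had been exposed to compounds for 16 h at 37 C.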

[4] = qHTS assay for small molecule disruptors of the mitochondrial membrane potential - cell viability (AID 720634; calls by dose curve;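 also: human HepG2 liver cancer cells; series mostly up to about 83 µM; nearly all actives have a fitted effect of over 20% in size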)
Method in brief: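 Cytotoxicity was quantified from ATP content by CellTiter-Glo luminescence in the same wells as the MMP dye read-out. HepG2 (2,000 cells/well) were plated overnight and exposed to compounds for 1 hr at 37 C.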

[5] = qHTS assay for small molecule disruptors of the mitochondrial membrane potential (AID 720635); also: potency is read from the fitted curve at half-maximal effect
Method in brief: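 Mitochondrial membrane potential tracked with Mito-MPS dye, red aggregates (ex 540/em 590 nm) against green monomers (ex 490/em 535 nm). Compound treatment 1 hr at 37C, dye 30 min in HepG2.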

[6] = qHTS assay to test for compound auto fluorescence at 590 nm (red) in HepG2 cells (AID 720674)
Method in brief: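 1 hr compound incubation on HepG2 cells, 37 C, 5% CO2; plate read ex 540 nm / em 590 nm; intensities reported as Rose Bengal sodium equivalents.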

[7] = qHTS assay to test for compound auto fluorescence at 535 nm (green) in HepG2 cells (AID 720675)
[8] = qHTS assay to test for compound auto fluorescence at 460 nm (blue) in HEK293 cells (AID 720678)
Method in brief: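 Measured: blue fluorescence (Ex 405/Em 460 nm) of compound-treated HEK293 cells, incubated overnight at 37C with 5% CO2 and scaled to triamterene equivalents.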

[9] = qHTS assay to test for compound auto fluorescence at 535 nm (green) in HEK293 cells (AID 720680)
[10] = qHTS assay to test for compound auto fluorescence at 460 nm (blue) in HEK293 cell free culture (AID 720681)
Method in brief: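 Blue fluorescence (Ex 405/Em 460 nm, triamterene-equivalent) was read immediately after pin transfer of compound or DMSO into medium (DMEM, 10% FBS) without cells.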

[11] = qHTS assay to test for compound auto fluorescence at 535 nm (green) in HEK293 cell free culture (AID 720682)
Method in brief: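 Green-channel intensity (Ex/Em 485/535 nm) was recorded from compound-treated wells containing only DMEM with 10% FBS. Fluorescein provided the equivalency standard.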

[12] = qHTS assay to test for compound auto fluorescence at 590 nm (red) in HEK293 cell free culture (AID 720683)
Method in brief: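 Red-channel autofluorescence of compounds in culture medium (DMEM, 10% FBS), no cells, measured at 540/590 nm. Rose Bengal sodium is the reference fluorophore for equivalence.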

[13] = qHTS assay to test for compound auto fluorescence at 590 nm (red) in HepG2 cell free culture (AID 720684)
Method in brief: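 Cell-free; medium MEM + 10% FBS; compound or DMSO added by pintool; read Ex 540/Em 590 nm; Rose Bengal sodium as red reference fluorophore.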

[14] = qHTS assay to test for compound auto fluorescence at 460 nm (blue) in HepG2 cell free culture (AID 720685)
Method in brief: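 Cell-free plates of MEM plus 10% FBS received 23 nL compound or DMSO vehicle; blue-channel (405/460 nm) intensity scored against triamterene as reference fluorophore.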

[15] = qHTS assay to test for compound auto fluorescence at 535 nm (green) in HepG2 cell free culture (AID 720686)
[16] = qHTS assay to test for compound auto fluorescence at 460 nm (blue) in HepG2 cells (AID 720687)
Method in brief: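 Blue-channel autofluorescence (Ex/Em 405/460 nm, triamterene-equivalent) was measured after 1 hr compound exposure at 37 C, 5% CO2. Cells were HepG2, plated overnight at 37 C in MEM plus 10% FBS.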

[17] = qHTS assay for small molecules that induce genotoxicity in human embryonic kidney cells expressing luciferase-tagged ATAD5 - cell viability (AID 651634; calls by dose curve; also: nearly all actives have a fitted effect of over 25% in size; also: potency is read from the fitted curve at half-maximal effect)
Method in brief: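 Cytotoxicity counter-readout: after 15.5 hr compound treatment at 37C, live-cell protease activity in ATAD5-luciferase HEK293T cells measured by CellTiter-Fluor fluorescence, 30 min development at 37C.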

[18] = qHTS assay to test for compound auto fluorescence at 590 nm (red) in HEK293 cells (AID 720679)
Method in brief: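 Using HEK293 cells at 2,000 per well, the screen added 23 nL of each compound after cell attachment and incubated overnight (37C, 5% CO2). The plate reader then captured red-label fluorescence, Ex/Em 540/590nm.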

[19] = target: Glucocorticoid receptor (Homo sapiens) (UniProt P04150); assay: qHTS assay to identify small molecule antagonists of the glucocorticoid receptor (GR) signaling pathway (AID 720692; active = well fitted inhibition curve with a large enough effect in the signal ratio in the repeat runs, not every such curve was filed as active; the % refers to the signal ratio)
Chain of Glucocorticoid receptor (Homo sapiens) (P04150 whole entry, looked up): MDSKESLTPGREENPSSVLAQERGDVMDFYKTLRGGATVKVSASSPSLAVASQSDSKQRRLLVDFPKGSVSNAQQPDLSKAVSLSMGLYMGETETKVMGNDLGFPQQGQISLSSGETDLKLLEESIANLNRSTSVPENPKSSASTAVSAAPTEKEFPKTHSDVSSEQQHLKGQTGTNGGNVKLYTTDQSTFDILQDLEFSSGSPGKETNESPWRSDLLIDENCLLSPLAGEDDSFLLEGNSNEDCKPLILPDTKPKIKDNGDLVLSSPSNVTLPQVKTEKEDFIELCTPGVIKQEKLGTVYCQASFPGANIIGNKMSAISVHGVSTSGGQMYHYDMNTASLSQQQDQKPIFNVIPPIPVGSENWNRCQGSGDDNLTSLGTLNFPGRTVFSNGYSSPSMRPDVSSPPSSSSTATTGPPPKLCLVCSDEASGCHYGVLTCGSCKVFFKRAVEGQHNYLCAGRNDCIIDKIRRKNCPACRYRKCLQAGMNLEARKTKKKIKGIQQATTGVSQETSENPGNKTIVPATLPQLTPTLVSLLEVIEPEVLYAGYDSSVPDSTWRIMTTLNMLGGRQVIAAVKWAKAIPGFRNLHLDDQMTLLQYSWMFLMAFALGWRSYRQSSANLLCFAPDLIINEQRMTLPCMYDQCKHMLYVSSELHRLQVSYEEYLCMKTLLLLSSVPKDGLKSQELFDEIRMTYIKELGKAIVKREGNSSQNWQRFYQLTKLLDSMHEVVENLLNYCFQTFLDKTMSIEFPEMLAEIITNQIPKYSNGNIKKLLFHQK
Method in brief: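 Inhibition of dexamethasone-driven (5 nM final) beta-lactamase expression was measured in GRE-reporter HeLa cells over 18 h at 37C. Fluorescence was read after 2 h with the B/G FRET substrate at room temperature.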

[20] = target: Glucocorticoid receptor (Homo sapiens) (UniProt P04150); assay: qHTS assay to identify small molecule agonists of the glucocorticoid receptor (GR) signaling pathway (AID 720691; active = well fitted activation curve with a large enough effect in the signal ratio in the repeat runs, not every such curve was filed as active; the % refers to the signal ratio)
Method in brief: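 Agonist-mode qHTS in HeLa cells stably expressing a glucocorticoid-response-element beta-lactamase reporter. Fluorescence intensity read with FRET substrate (2 h, room temperature) after 18 h compound treatment at 37 C.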

| Compound | Potency [1] | Potency [2] | Potency [3] | Potency [4] | Potency [5] | Potency [6] | Potency [7] | outcome [8] | Potency [9] | Potency [10] | Potency [11] | Potency [12] | Potency [13] | Potency [14] | Potency [15] | Potency [16] | Potency [17] | Potency [18] | Potency [19] | Potency [20] |
| --- | --- | --- | --- | --- | --- | --- | --- | --- | --- | --- | --- | --- | --- | --- | --- | --- | --- | --- | --- | --- |
| CC1=CC(C)(C)Nc2ccccc21 | inactive | inactive | inactive | inactive | inactive and 59.5 µM (active) | inactive | inactive | inactive | inactive | inactive | inactive | inactive | inactive | inactive | inactive | inactive |  |  |  |  |
| O=[Se](O)O | 24.4 µM (active) and inactive | inactive | inactive |  |  | inactive | inactive | inactive | inactive | inactive | inactive | inactive | inactive | inactive | inactive | inactive | 687 nM (active) | inactive |  |  |
| CC(C)(Oc1ccc(Cl)cc1)C(=O)O | inactive | inactive | inactive |  |  | inactive | inactive | inactive | inactive | inactive | inactive | inactive | inactive | inactive | inactive | inactive | inactive | inactive | inactive |  |
| C=C[Si](OCCOC)(OCCOC)OCCOC | inactive | inactive | inactive |  |  | inactive | inactive | inactive | inactive | inactive | inactive | inactive | inactive | inactive | inactive | inactive | inactive | inactive | inactive |  |
| CCO[Si](CCCNC(N)=O)(OCC)OCC | inactive | inactive | inactive | inactive | inactive | inactive | inactive | inactive | inactive | inactive | inactive | inactive | inactive | inactive | inactive | inactive | inactive |  | inactive | inactive |
| Cc1ccc(S(=O)(=O)NCl)cc1 | inactive | inactive | inactive |  | inactive | inactive | inactive | inactive | inactive | inactive | inactive | inactive | inactive | inactive | inactive | inactive | inactive | inactive | inactive |  |
| C=CCNCC=C | inactive | inactive | inactive |  |  | inactive | inactive | inactive | inactive | inactive | inactive | inactive | inactive | inactive | inactive | inactive |  | inactive | inactive | inactive |
| IC(I)I | inactive | inactive | inactive |  |  | inactive | inactive | inactive | inactive | inactive | inactive | inactive | inactive | inactive | inactive | inactive |  | inactive | inactive | inactive |
| c1ccc2c(c1)ccc1cc3c(ccc4ccccc43)cc12 | 12.1 µM (active) |  | inactive | inactive |  | inactive | inactive | inactive | inactive | inactive | inactive | inactive | inactive | inactive | inactive | inactive | inactive | inactive | inactive |  |
| CC1(C)OC(=O)NC1=O | inactive |  | inactive | inactive | inactive | inactive | inactive | inactive | inactive | inactive | inactive | inactive | inactive | inactive | inactive | inactive |  |  | inactive | inactive |
| NCCOCCO | inactive |  | inactive | inactive |  | inactive | inactive | inactive | inactive | inactive | inactive | inactive | inactive | inactive | inactive | inactive | inactive |  | inactive |  |
| CC(=O)OC(C)C | inactive |  | inactive |  | inactive | inactive | inactive | inactive | inactive | inactive | inactive | inactive | inactive | inactive | inactive | inactive | inactive | inactive | inactive | inactive |
| NCCN | inactive |  | inactive | inactive |  | inactive | inactive | inactive | inactive | inactive | inactive | inactive | inactive |  | inactive | inactive |  | inactive |  |  |
| c1ccc2ncccc2c1 | inactive | inactive | inactive |  | inactive | inactive | inactive | inactive | inactive | inactive | inactive | inactive | inactive | inactive | inactive | inactive |  |  | inactive |  |
| Brc1nc2ccccc2s1 | inactive |  | inactive |  |  | inactive | inactive | inactive | inactive | inactive | inactive | inactive | inactive | inactive | inactive | inactive | inactive | inactive | inactive | inactive |
| Cc1ccc(S(=O)(=O)O)cc1C | inactive |  | inactive | inactive |  | inactive | inactive | inactive | inactive | inactive | inactive | inactive | inactive |  | inactive | inactive | inactive | inactive | inactive | inactive |
